According to PubChem BioAssay AID1159580 (chemical genetic matrix, 2015):
Where “and” joins values, the source holds several entries; their conditions need not be identical. Equal entries are not always repeated. Hit rate of the full screen: of about 5,500 compounds, about 2,000 (36%) were called active. Roughly 18% stayed inconclusive and do not appear here. No stated cut-off is given here; in the data, active means normalized growth mostly below about 0.91 (no sharp cut-off); inconclusive means no clear call, values can overlap the other calls; inactive means mostly above about 0.92. The list shows a part of the results.

Assay: chemical genetic growth profiling, strain panel (AID 1159580);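 further: tested at 20 µM; growth read once vehicle control cultures reached saturation at 30 °C; 1 = growth at the plate median or of vehicle wells; lower values mean less growth of the strain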
Settings: S. cerevisiae deletion strains, growth OD

Measured: normalized growth

CC(C)=CCC1=C(O)c2ccccc2C(=O)C1=O
active: locus YAL021C, strain ccr4, hits give low values 0.748 | locus YAL026C, strain drs2, hits give low values 0.472 | locus YAL030W, strain snc1, hits give low values 0.799 | locus YBL061C, strain skt5, hits give low values 0.774 | locus YBR009C, strain hhf1, hits give low values 0.804 | locus YBR023C, strain chs3, hits give low values 0.749 | locus YBR171W, strain sec66, hits give low values 0.707 | locus YBR231C, strain swc5, hits give low values 0.718 | locus YBR279W, strain paf1, hits give low values 0.76 | locus YCL011C, strain gbp2, hits give low values 0.795 | locus YCL016C, strain dcc1, hits give low values 0.762 | locus YCL029C, strain bik1, hits give low values 0.899 | locus YCL069W, strain vba3, hits give low values 0.675 | locus YCR088W, strain abp1, hits give low values 0.799 | locus YDL005C, strain med2, hits give low values 0.759 | locus YDL040C, strain nat1, hits give low values 0.843 | locus YDL185W, strain tfp1, hits give low values 0.86 | locus YDL192W, strain arf1, hits give low values 0.896 | locus YDR001C, strain nth1, hits give low values 0.816 | locus YDR069C, strain doa4, hits give low values 0.719 | locus YDR137W, strain rgp1, hits give low values 0.328 | locus YDR159W, strain sac3, hits give low values 0.549 | locus YDR297W, strain sur2, hits give low values 0.832 | locus YDR318W, strain mcm21, hits give low values 0.902 | locus YDR334W, strain swr1, hits give low values 0.795 | locus YDR335W, strain msn5, hits give low values 0.514 | locus YDR388W, hits give low values 0.928 | locus YDR392W, strain spt3, hits give low values 0.703 | locus YEL003W, strain gim4, hits give low values 0.788 | locus YEL037C, strain rad23, hits give low values 0.825 | locus YEL061C, strain CIN8 (second series), hits give low values 0.799 | locus YER015W, strain faa2, hits give low values 0.648 | locus YER016W, strain bim1, hits give low values 0.635 | locus YER111C, strain swi4, hits give low values 0.564 | locus YER155C, strain BEM2 (second series), hits give low values 0.792 | locus YFR010W, strain ubp6, hits give low values 0.752 | locus YGL078C, strain dbp3, hits give low values 0.914 | locus YGL086W, strain mad1, hits give low values 0.879 | locus YGL167C, strain pmr1, hits give low values 0.0913 | locus YGL173C, strain kem1, hits give low values 0.745 | locus YGL227W, strain vid30, hits give low values 0.767 | locus YGL253W, strain hxk2, hits give low values 0.592 | locus YHR027C, strain rpn1, hits give low values 0.537 | locus YHR142W, strain chs7, hits give low values 0.421 | locus YIL125W, strain kgd1, hits give low values 0.93 | locus YJL092W, strain hpr5, hits give low values 0.793 | locus YJL095W, strain BCK1 (second series), hits give low values 0.675 | locus YJL115W, strain asf1, hits give low values 0.861 | locus YJL129C, strain trk1, hits give low values 0.554 | locus YJL154C, strain vps35, hits give low values 0.815 | locus YJL164C, strain tpk1, hits give low values 0.775 | locus YJL166W, strain qcr8, hits give low values 0.714 | locus YJL187C, strain SWE1, hits give low values 0.789
inactive: locus YAL013W, strain DEP1, hits give low values 0.949 | locus YBR021W, strain FUR4, hits give low values 1.05 | locus YBR229C, strain ROT2, hits give low values 0.963 | locus YDL035C, strain GPR1, hits give low values 0.97 | locus YDL074C, strain BRE1, hits give low values 0.994 | locus YDL101C, strain DUN1, hits give low values 0.951 | locus YDL134C, strain PPH21, hits give low values 0.958 | locus YDR101C, strain arx1, hits give low values 0.941 | locus YDR150W, strain NUM1, hits give low values 0.934 | locus YDR162C, strain NBP2, hits give low values 0.872 | locus YDR195W, strain ref2 0.976 | locus YDR502C, strain sam2, hits give low values 0.968 | locus YEL061C, strain CIN8, hits give low values 0.932 | locus YER110C, hits give low values 0.96 | locus YER155C, strain BEM2, hits give low values 0.962 | locus YER167W, strain BCK2, hits give low values 0.956 | locus YGL240W, strain doc1, hits give low values 0.924 | locus YGL248W, strain PDE1, hits give low values 0.964 | locus YGR078C, strain PAC10, hits give low values 0.986 | locus YGR135W, strain pre9, hits give low values 0.953 | locus YGR229C, strain SMI1, hits give low values 0.992 | locus YGR252W, strain gcn5, hits give low values 1 | locus YHR013C, strain ard1, hits give low values 0.904 | locus YHR030C, strain SLT2, hits give low values 0.936 and 0.964 | locus YHR079C, strain IRE1 (second series), hits give low values 0.941 | locus YHR079C, strain IRE1, hits give low values 0.961 | locus YHR094C, strain hxt1, hits give low values 0.96 | locus YHR129C, strain ARP1, hits give low values 0.952 | locus YHR200W, strain rpn10, hits give low values 0.932 | locus YIL066C, strain RNR3, hits give low values 0.965 | locus YIL073C, strain SPO22, hits give low values 0.824 | locus YIR030C, strain dcg1, hits give low values 0.945 | locus YJL095W, strain BCK1, hits give low values 0.944 and 0.936 | locus YJL134W, strain LCB3, hits give low values 0.95 | locus YJL168C, strain set2, hits give low values 0.95 | locus YJL187C, strain SWE1 (second series), hits give low values 0.957 | locus YJR043C, strain POL32, hits give low values 1.04 | locus YJR066W, strain TOR1, hits give low values 0.875
